According to PubChem BioAssay (NCATS):
Where “and” joins values, the source holds several entries; their conditions need not be identical. Equal entries are not always repeated. Inconclusive results are not listed. Where a call stands in place of a potency, no number is given. A structure can be active in one record and inactive in another. Calls of active or inactive are those of the source. Calls follow the shape of the dose curve; as a rule, active = well fitted curve in the direction sought with a large enough effect; inconclusive = small, poorly fitted or top-dose-only effect, or another doubt; inactive = no such curve, though single readings can be large; an effect the other way counts as inactive or inconclusive.

Key:
MKL-1 = assay: qHTS assay to identify novel small-molecules to repurpose for Merkel cell carcinoma treatment (AID 1296009); conditions: MCC and control cell lines, CellTiter-Glo viability, 72 h; series mostly up to 46 µM; also: nearly all actives have a fitted effect of over 60% in size
Method in brief: (§1)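 Cell viability measured by CellTiter-Glo following 72 hr compound treatment at 37 degree celsius, with NPC and MIPE libraries tested in 8- and 11-point concentration series.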

MKL-2 = assay: as above; conditions: MCC and control cell lines, CellTiter-Glo viability, 72 h; series mostly up to 46 µM
Method in brief: as §1

UISO = assay: as above; conditions: MCC and control cell lines, CellTiter-Glo viability, 72 h; series mostly up to 46 µM
Method in brief: as §1

WaGa = assay: as above; conditions: MCC and control cell lines, CellTiter-Glo viability, 72 h; series mostly up to 46 µM
Method in brief: as §1

C33A = assay: Primary qHTS to identify gynecologic anti-cancer compounds using libraries of approved drugs and bioactive compounds (AID 1345084); conditions: Gynecologic cancer cell panel viability, ATPlite luminescence, 48 h; series mostly up to 57.5 µM; also: nearly all actives have a fitted effect of over 55% in size
Method in brief: (§2)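 Measured: luminescence after ATPlite addition (15 min, RT). Exposure: 48 h, 37 C, 5% CO2.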

CASKI = assay: as above; conditions: Gynecologic cancer cell panel viability, ATPlite luminescence, 48 h; series mostly up to 57.5 µM
Method in brief: as §2

Es-2 = assay: as above; conditions: Gynecologic cancer cell panel viability, ATPlite luminescence, 48 h; series mostly up to 57.5 µM
Method in brief: as §2

HeLa = assay: as above; conditions: Gynecologic cancer cell panel viability, ATPlite luminescence, 48 h; series mostly up to 57.5 µM
Method in brief: as §2

CAOV3 = assay: as above; conditions: Gynecologic cancer cell panel viability, ATPlite luminescence, 48 h; series mostly up to 57.5 µM
Method in brief: as §2

NIH3T3 = assay: qHTS assay to identify novel small-molecules to repurpose for Merkel cell carcinoma treatment (AID 1296009); conditions: MCC and control cell lines, CellTiter-Glo viability, 72 h; series mostly up to 44.8 µM; also: nearly all actives have a fitted effect of over 60% in size
Method in brief: as §1
Potency is read from the fitted curve at half-maximal effect.

Structure (SMILES) | Potency (MKL-1) | Potency (MKL-2) | Potency (UISO) | Potency (WaGa) | Potency (C33A) | Potency (CASKI) | Potency (Es-2) | Potency (HeLa) | Potency (CAOV3) | outcome (NIH3T3)
NCCCCCC(=O)O | inactive | inactive | inactive | inactive | inactive | inactive | inactive | inactive |  | 
CN(C)CCC=C1c2ccccc2C=Cc2ccccc21 | inactive |  | inactive | inactive | inactive | inactive |  | inactive |  | 
Fc1ccc([C@@H]2CCNC[C@H]2COc2ccc3c(c2)OCO3)cc1 | inactive | inactive | inactive | inactive | inactive | inactive |  | inactive |  | 
CCOC(=O)c1ncn2c1CN(C)C(=O)c1cc(F)ccc1-2 |  |  |  |  | inactive | inactive | inactive | inactive | inactive | 
Cn1c(=O)c2[nH]cnc2n(C)c1=O |  |  |  |  | inactive | inactive | inactive | inactive | inactive | 
COc1cc2c(c(OC)c1OC)-c1ccc(OC)c(=O)cc1[C@@H](NC(C)=O)CC2 |  | inactive | inactive | inactive |  |  |  |  | inactive | 
O=c1c(-c2ccc(O)cc2)coc2cc(O)cc(O)c12 | inactive | inactive | inactive | inactive and 26.6 µM (active) | inactive |  | inactive |  |  | 
Clc1ccc(C(c2ccccc2Cl)C(Cl)Cl)cc1 (stereo unspecified) | inactive | inactive | inactive | inactive | inactive | inactive | inactive | inactive |  | 
NC(CO)C(=O)NNCc1ccc(O)c(O)c1O (stereo unspecified) |  |  |  |  |  | inactive | inactive | inactive |  | 
O=C(C1CCCCC1)N1CC(=O)N2CCc3ccccc3C2C1 (stereo unspecified) |  |  |  |  | inactive | inactive | inactive | inactive | inactive | 
Cc1cn([C@H]2C=C[C@@H](CO)O2)c(=O)[nH]c1=O | inactive | inactive | inactive | inactive | inactive | inactive | inactive | inactive |  | 
CC(CCc1ccc(O)cc1)NCCc1ccc(O)c(O)c1 (stereo unspecified) | 7.5 µM (active) | 23.5 µM (active) and 11.9 µM (active) |  | inactive | inactive | inactive | inactive | inactive | inactive | 
COc1cc2nc(N3CCN(C(=O)c4ccco4)CC3)nc(N)c2cc1OC | 29.6 µM (active) | 16.6 µM (active) |  | 20.9 µM (active) | inactive | inactive |  | inactive |  | 
Nc1nc2c(ncn2COC(CO)CO)c(=O)[nH]1 | inactive | inactive and 7.43 µM (active) | inactive and 18.7 µM (active) | inactive | inactive | inactive | inactive | inactive |  | 
O=C1N(c2ccccc2)c2ccccc2C1(Cc1ccncc1)Cc1ccncc1 | inactive | inactive | inactive | inactive | inactive |  | 1 µM (active) | inactive |  | 
Cc1cn([C@H]2C[C@H](N=[N+]=[N-])[C@@H](CO)O2)c(=O)[nH]c1=O |  |  |  |  | inactive |  | inactive | inactive |  | 
CN1CCN(CCCN2c3ccccc3Sc3ccc(Cl)cc32)CC1 | 16.6 µM (active) | 11.8 µM (active) | inactive |  | inactive | inactive | inactive | inactive | inactive | 
CCC1(c2ccccc2)C(=O)NCNC1=O |  |  |  |  | inactive | inactive | inactive | inactive | inactive | 

Structure (SMILES) | Potency (MKL-1) | Potency (MKL-2) | Potency (UISO) | Potency (WaGa) | Potency (C33A) | Potency (CASKI) | Potency (Es-2) | Potency (HeLa) | Potency (CAOV3) | outcome (NIH3T3)
O=C1Cc2cc(CCN3CCN(c4nsc5ccccc45)CC3)c(Cl)cc2N1 |  | 11.9 µM (active) and 14.8 µM (active) | 15 µM (active) and inactive |  | inactive | inactive | inactive | inactive |  | inactive
O=C(Nc1ccc([N+](=O)[O-])cc1Cl)c1cc(Cl)ccc1O |  |  | 3.26 µM (active) | 4.61 µM (active) | 2.51 µM (active) | 6.31 µM (active) | 2.51 µM (active) | 1.26 µM (active) |  | 
CN(C)CCCN1c2ccccc2CCc2ccc(Cl)cc21 | inactive | 18.7 µM (active) |  | 18.7 µM (active) | inactive |  |  | inactive |  | 
Clc1ccccc1C(c1ccccc1)(c1ccccc1)n1ccnc1 | inactive | inactive | inactive | 23.7 µM (active) and inactive |  | inactive | inactive | inactive | inactive | 
OCCN(CCO)c1nc(N2CCCCC2)c2nc(N(CCO)CCO)nc(N3CCCCC3)c2n1 | inactive |  | inactive | inactive | inactive | inactive | inactive |  | inactive | inactive
CC(C)NCC(O)c1ccc(O)c(O)c1 (stereo unspecified) | 8.41 µM (active) | 7.43 µM (active) and 18.8 µM (active) |  | 3.32 µM (active) and 18.8 µM (active) | inactive | inactive | inactive | inactive | inactive | 
CC#C[C@]1(O)CC[C@H]2[C@@H]3CCC4=CC(=O)CCC4=C3[C@@H](c3ccc(N(C)C)cc3)C[C@@]21C | inactive and 105 nM (active) | 21.1 µM (active) and 93.5 nM (active) | 2.96 µM (active) |  | inactive | inactive | inactive |  | inactive | 
CN1CCN2c3ccccc3Cc3ccccc3C2C1 (stereo unspecified) |  |  |  |  |  |  | inactive | inactive |  | 
CNCCCC12CCC(c3ccccc31)c1ccccc12 |  | 23.5 µM (active) |  | 29.9 µM (active) and inactive |  |  |  | inactive |  | 
O=c1[nH]cc(F)c(=O)[nH]1 | inactive | inactive |  | 10.5 µM (active) |  | inactive | inactive | inactive |  | 
CN(Cc1cnc2nc(N)nc(N)c2n1)c1ccc(C(=O)N[C@@H](CCC(=O)O)C(=O)O)cc1 | 10.5 µM (active) | inactive |  |  |  |  |  | 0.199 µM (active) |  | 
OCCN1CCN(CCCN2c3ccccc3Sc3ccc(C(F)(F)F)cc32)CC1 | 21.1 µM (active) | 20.9 µM (active) and 21.1 µM (active) | inactive | 20.9 µM (active) | inactive |  | inactive | inactive |  | 
COC(=O)Nc1nc2ccc(C(=O)c3cccs3)cc2[nH]1 |  |  | 0.0235 µM (active) |  | 1 µM (active) |  | 0.282 µM (active) | 0.158 µM (active) | inactive | 
CC(COc1ccccc1)N(CCCl)Cc1ccccc1 (stereo unspecified) |  |  |  |  | inactive | inactive | inactive | inactive |  | 
Cn1c(=O)c2c(ncn2C)n(C)c1=O | inactive | inactive | inactive | inactive | inactive | inactive | inactive | inactive |  | 
CCCCc1oc2ccccc2c1C(=O)c1cc(I)c(OCCN(CC)CC)c(I)c1 |  | 13.3 µM (active) | inactive | inactive | inactive | inactive | inactive | inactive | inactive | 
N[C@@H](Cc1c[nH]c2ccc(O)cc12)C(=O)O | inactive | inactive |  |  | inactive | inactive | inactive | inactive |  | 
